Rows were chosen to be rich in hits. Some 5.7% of all compounds tested hit in one or more screens of this group.
hcDAF-12 act – activators of H. contortus DAF-12 nuclear receptor | HEK293 hcDAF-12 lit1-tk-luc reporter, luminescence; 0% DMSO, 100% Δ7-dafachronic acid | hit rate 1.4% among 370,000 | AID 652067 | activation, % at 6.8 µM;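 active = activation above the mean of all tested compounds plus 3 SD, cut at about 5.5% in these data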;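 note: 100% = response to 3 µM Δ7-dafachronic acid high control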
DAX1 inh-1 – blocks DAX1 repression of SF-1 activated StAR promoter. HEK293T StAR-luciferase reporter, SF-1/DAX-1 repression relief. inhibition, % at 6.8 µM. hit rate 1.1% among 370,000. AID 652010;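 active = inhibition above the mean over all tested compounds plus 3 SD, cut at about 3.6% in these data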;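 note: 0% = DAX-1 cells with DMSO and 100% = cells lacking DAX-1 with DMSO; higher inhibition means more luminescence from relief of DAX-1 repression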
ssDAF-12 act – S. stercoralis DAF-12 activation, primary screen | hit rate 1% among 370,000 | activation, % at 6.8 µM | HEK293 ssDAF-12/GRIP1 lit1-tk-luc reporter, luminescence; % of 3 µM dafachronic acid response;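 active = activation above the mean over all tested compounds plus 3 SD, cut at about 0.9% in these data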;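 note: 0% = DMSO-only wells and 100% = 3 µM delta7-dafachronic acid wells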
DAX1 inh-2 – inhibitors of human orphan nuclear receptor DAX1 (NR0B1). HEK293 Gal4-DAX1 luciferase reporter, luminescence. inhibition, % at 6.75 µM. hit rate 0.99% among 340,000. AID 504766;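 active = inhibition above the mean over all tested compounds plus 3 SD, cut at about 4.2% in these data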;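 note: 0% = DAX1-transfected cells with DMSO and 100% = empty-vector control cells with DMSO; inhibition shows as a rise in luminescence from relieved DAX1 repression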
Target sequence (P51843 207-470 limits assumed): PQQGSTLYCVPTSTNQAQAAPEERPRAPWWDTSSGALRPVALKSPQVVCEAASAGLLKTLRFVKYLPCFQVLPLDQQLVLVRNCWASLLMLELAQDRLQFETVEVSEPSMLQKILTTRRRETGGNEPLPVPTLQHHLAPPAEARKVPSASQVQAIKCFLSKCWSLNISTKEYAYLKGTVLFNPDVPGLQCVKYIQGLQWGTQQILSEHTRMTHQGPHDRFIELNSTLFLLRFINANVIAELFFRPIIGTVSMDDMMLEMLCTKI
AHR act – activators of human aryl hydrocarbon receptor; P35869; AHR-responsive luciferase reporter cells, luminescence; activation, % at 5 µM; hit rate 2.5% among 320,000; in the data active = activation above about 47%;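 note: 0% = vehicle wells and 100% = reference agonist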
hgDAF-12 ag – activates the H. glycines DAF-12 receptor ligand-binding domain | HEK293 GAL4-hgDAF12 UAS-luciferase reporter, agonist luminescence; normalized to butyrate control | activation, % at 6.8 µM | hit rate 1.8% among 370,000 | AID 687014;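 active = activation above a cutoff set at the mean of all screened compounds plus 3 SD, cut at about 10% in these data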;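 note: 0% = DMSO wells and 100% = sodium butyrate wells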
hgDAF12 conf – hgDAF-12 agonism, confirmation assay; shares compounds with hgDAF-12 ag; HEK293 GAL4-hgDAF12 luciferase reporter, agonist mode; percent of butyrate response; activation, % at 6.8 µM; hit rate 80% among 3,300; AID 743050;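 active = mean activation over triplicate wells above the hit cutoff derived from the earlier primary screen, cut at about 11% in these data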;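 note: 0% = DMSO low control and 100% = 2 mM sodium butyrate high control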
LXRb DAF12 ctr – activates human LXR-beta, counter-screen for DAF-12 agonists. shares compounds with hgDAF-12 ag. HEK293 Gal4-LXR luciferase reporter, 24 h. activation, % at 6.8 µM. 3,300 tested, under 10 active. AID 743051;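 active = mean activation of the triplicate above a set limit carried over from the primary screen, none filed active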
Active calls of the source: *; . = no result given.

SMILES	hcDAF-12 act	DAX1 inh-1	ssDAF-12 act	DAX1 inh-2	AHR act	hgDAF-12 ag	hgDAF12 conf	LXRb DAF12 ctr
COc1cccc(C(=O)NCCSc2ccc(F)cc2)c1	3	3	0	0	9	14*	12*	0
COc1ccc(-c2ccc(C(=O)C3CC3)cc2)cc1	3	2	0	2	2	15*	20*	1
COc1ccc(C2C3=C(CC(C)(C)CC3=O)N(C)C3=C2C(=O)CC(C)(C)C3)cc1	-1	-1	-2	-1	1	-1	.	.
Cc1nn(-c2ccc(F)cc2)c(Cl)c1/C=N/NC(=O)c1cccs1	0	2	0	2	4	15*	6	0
O=C(NCCc1ccccc1)NC1CCCCC1	5	3	0	1	10	14*	10	1
COc1cc(/C=C/c2cc[n+](C)cc2)ccc1OCC(=O)Nc1ccccc1	1	0	-1	2	-1	1	.	.
O=C(N/N=C/c1cccc(F)c1)c1ccc(Cl)cc1	2	3.7*	0	3	4	18*	12*	0
O=C(NCCCNC(=O)c1cnccn1)c1ccc(Br)cc1	0	0	-1	-2	3	1	.	.
CCCN1C=CC(=C2C(=O)c3ccccc3C2=O)C=C1	-6	-4	-4	-4	-19	-14	.	.
Nc1nc(-c2ccc3c(c2)CCCC3)cs1	2	2	0	1	0	16*	11*	1
NNC(=O)c1cc(S(=O)(=O)N2CCOCC2)c[nH]1	-1	0	-1	0	11	-1	.	.
Clc1ccc(-c2cc3nc(NCc4cccc(Cl)c4)ccn3n2)cc1	4	3.9*	0	.	.	14*	17*	1
CCOc1ccc2nc(NC(=O)C3CCCO3)sc2c1 (stereo not given)	4	3	0	2	12	18*	16*	1
COc1cccc(CNC(=O)CN(C)S(=O)(=O)c2ccc3c(c2)n(C)c(=O)c(=O)n3C)c1	-2	0	-1	0	-3	-4	.	.
N#Cc1c(NC(=O)c2ccccc2)sc2c1CCC2	5.7*	0	1	-1	20	16*	23*	1
Cc1nc(-c2ccc(NC(=O)c3ccccc3C)cc2)cs1	2	2	0	1	-4	20*	16*	1
O=Cc1ccc(-c2nc3ccccc3s2)o1	6.0*	2	0	-1	2	14*	11*	0
c1ccc2[nH]c(NN=C3CCCCCC3)nc2c1	5	1	0	1	40	2	.	.
COC(=O)C1CN(Cc2ccc(C)cc2)CCS(=O)(=O)N1Cc1cn(Cc2ccc(F)cc2)nn1 (stereo not given)	-3	-1	-1	.	.	2	.	.
Cc1ccc2nc(-c3ccc4c(c3)OCCO4)cn2c1	-5	-3	-2	-10	-9	-12	.	.
O=C(O)/C=C/C(=O)Nc1cccnc1	1	0	-1	1	1	3	.	.
CCOc1ccc(-c2nnc(NC3=NCCCCC3)o2)cc1	2	1	0	2	-1	15*	13*	1
CC(C)OC(=O)CSc1nc(Cc2cccs2)nc2ccccc12	-3	-1	-2	0	4	0	.	.
C#CCNC(=O)C[C@H]1C[C@@]2(C(=O)OC)C(=C[C@H](C(C)C)O[C@@H]2C2CC2)N(CCCCCCCC)C1=O	-3	-2	-1	.	.	14*	-1	0
COc1cccc(/C=N/Nc2nc3ccccc3[nH]2)c1OC	1	1	-1	4	0	6	.	.
SMILES	hcDAF-12 act	DAX1 inh-1	ssDAF-12 act	DAX1 inh-2	AHR act	hgDAF-12 ag	hgDAF12 conf	LXRb DAF12 ctr
Cc1ccc(/C=N/NC(=O)c2ccoc2C)s1	2	3	0	1	56*	15*	10	1
O=C(NC1CCCCN(Cc2cccc(C(F)(F)F)c2)C1=O)c1cccc(C(F)(F)F)c1 (stereo not given)	-2	-1	-1	.	.	-2	.	.
CCOc1cc(/C=N/NC(=O)C(=O)NCCCOC(C)C)cc(Br)c1O	2	0	-1	0	-1	-3	.	.
CC(C)(O)C(=O)NNC(=S)Nc1ccc(F)c(Cl)c1	1	0	-1	1	8	0	.	.
O=C(/C=C/c1ccccc1)Nc1ccc(Cl)cn1	1	1	-1	-2	.	14*	20*	1
CCCC[C@@H]1C(=O)N2N=C(c3ccccc3)c3ccccc3[C@H]2N2N=C(c3ccccc3)c3ccccc3[C@@H]12	2	-1	-1	.	.	-3	.	.
CC(C)c1ccc(NC(=O)Nc2cnccn2)cc1	0	3	-1	0	45	16*	14*	1
Cc1ccc2nc(-c3ccc(NC(=O)COCC(=O)O)cc3)sc2c1	4	3	0	3	7	16*	11*	0
COc1cccc(N2CCN(C(=O)c3ccc4nc(N5CCCCC5)sc4c3)CC2)c1	1	3	0	5.5*	17	21*	8	0
O=C(O)CSCC(=O)Nc1ccccc1	-1	-1	-1	0	0	1	.	.
Cn1cnnc1SCC(=O)Nc1ccc2nc(SCc3ccccc3F)sc2c1	1	1	-1	2	0	13*	13*	0
CC(=O)Cn1cnc2c(cnn2-c2ccc(C)c(C)c2)c1=O	-3	1	1	3	20	15*	12*	0
Cc1ccc(NC(=O)CN(C)C(=O)c2nn(C)c(=O)c3ccccc23)cc1	-2	0	-2	-2	2	-2	.	.
O=C(Nc1nccs1)C(Br)C(Br)c1ccccc1 (stereo not given)	6.4*	1	0	0	52*	16*	19*	1
CC(=O)Nc1cccc(-c2csc(Nc3ccc(Cl)cn3)n2)c1	2	3.8*	0	5.9*	11	13*	13*	1
COC(=O)c1ccc2nc(-c3ccc(C)cc3)c(Cc3ccccc3)n2c1	0	1	0	.	.	5	.	.
CCC(=O)Nc1ccccc1C(=O)OCC(=O)c1ccccc1	-2	3.7*	1.3*	4	-1	16*	17*	1
O=C(NC(Cc1c[nH]c2ccccc12)C(=O)N/N=C/c1cccnc1)c1cccs1 (stereo not given)	-1	-1	-1	-1	40	0	.	.
Clc1cccc(CNc2ccn3nc(-c4cccc(Cl)c4)cc3n2)c1	3	1	0	.	.	13*	9	0
COc1ccc(Cl)cc1NC(=O)CN1CCN(Cc2ccccc2)CC1	-2	0	-1	-1	2	-2	.	.
CC1CCN(C(=O)c2cc3ccccc3cc2O)CC1	1	-1	-1	0	15	1	.	.

Bioassay records from PubChem.
